Bioassay records deposited in PubChem BioAssay by National Center for Advancing Translational Sciences (NCATS).
D2 ag-1 = activates the human D2 dopamine receptor; hit rate 0.084% among 360,000; AID 624465; P14416; activation, % (test concentration not listed); DiscoveRx PathHunter D2 beta-arrestin, luminescence, 90 min; 100% = 57 uM dopamine signal; in the data active = activation above about 40%; inconclusive = between about 15% and that limit
Target sequence (P14416 whole entry, looked up): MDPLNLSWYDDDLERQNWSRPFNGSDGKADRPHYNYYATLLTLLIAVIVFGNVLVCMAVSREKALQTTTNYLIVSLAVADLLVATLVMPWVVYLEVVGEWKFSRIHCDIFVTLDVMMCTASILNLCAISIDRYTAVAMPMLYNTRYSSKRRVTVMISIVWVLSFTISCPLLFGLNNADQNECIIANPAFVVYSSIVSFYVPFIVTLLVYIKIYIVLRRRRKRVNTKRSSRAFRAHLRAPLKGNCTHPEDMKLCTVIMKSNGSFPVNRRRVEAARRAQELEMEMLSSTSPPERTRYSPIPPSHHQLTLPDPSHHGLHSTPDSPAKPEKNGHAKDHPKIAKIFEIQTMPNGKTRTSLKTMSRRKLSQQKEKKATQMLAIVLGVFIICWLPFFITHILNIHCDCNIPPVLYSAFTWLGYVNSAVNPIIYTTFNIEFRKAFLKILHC
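Agonist mode: compounds alone added to overnight-plated D2 PathHunter cells for 90 min at 37 C, with 57 uM final dopamine (EC100) defining full response. Beta-arrestin recruitment detected by chemiluminescent reagent, read after 1 h at ambient temperature.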
D2 PAM-1 = potentiates the human D2 dopamine receptor allosterically; hit rate 0.23% among 360,000; DiscoveRx D2 beta-arrestin cells, luminescence, 90 min; 100% = 57 uM dopamine signal; potentiation, % (concentration not given with the values); in the data active = potentiation above about 50%; inconclusive = mostly about 30% to 49%
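D2 cells co-treated with compound plus 50 nM dopamine (EC20) for 90 min at 37 deg C to detect potentiation. Beta-arrestin recruitment was read as enzyme-fragment luminescence after 1 h at ambient temperature. Full response was set by 57 uM dopamine.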
D2 antagonist = D2 dopamine receptor (human) antagonism; inhibition, % at 10 µM; hit rate 2% among 340,000; HEK293 TREx D2 cells, calcium flux, dopamine EC80; in the data active = inhibition above about 30%; inactive = below that, where a call was filed
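Overnight-induced (tetracycline, 30 C) HEK293 T-REx cells carrying force-coupled D2 receive a no-wash calcium dye, then compound, then EC80 dopamine at 180 s; signals are read kinetically throughout.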
D2 ag-2 = agonists of human D2 dopamine receptor. P14416. HEK293 T-REx D2 cells, calcium flux agonist mode. activation, % at 2 µM. hit rate 0.53% among 340,000;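 active = activation over 3 SD above normal in the single-dose calcium agonist read, cut at about 30% in these data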
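Calcium-flux readout, 1 cycle/sec over 180 s following compound pin transfer, in inducible HEK293 Trex D2 cells (force-coupled); dopamine controls included. Positive calcium responses during this window marked compounds as potential agonists.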
D2 PAM-2 = positive allosteric modulators of human D2 dopamine receptor | HEK293 T-REx D2, calcium flux, EC20 dopamine potentiation | hit rate 0.34% among 340,000 | P14416 | potentiation, % at 10 µM;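 active = potentiation over 3 SD above the plate norm, cut at about 30% in these data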
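Tetracycline-induced HEK293 T-REx cells force-coupled to calcium signalling expressed D2; compounds were pin-added after a 10 s baseline, read kinetically 180 s, then an EC20 dopamine challenge followed with a further 180 s calcium read.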
D3 arrestin ag = confirmation of human D3 dopamine receptor agonists, beta-arrestin; DiscoveRx D3 beta-arrestin cells, luminescence, 90 min; hit rate 4% among 2,300; shares compounds with D2 ag-2; Potency, µM (series often up to 76.9 µM), actives largely listed as activators; also: nearly all actives have a fitted effect of over 70% in size
D2 ag-3 = counter-screen for D3 agonists: human D2 dopamine receptor agonism; DiscoveRx PathHunter D2 beta-arrestin, luminescence, 90 min; response scale: percent relative to full dopamine signal; shares compounds with D2 ag-2; Potency, µM (titrated, usually from 76.9 µM), usual class: activators; hit rate 5.9% among 2,300; AID 720507; also: nearly all actives have a fitted effect of over 70% in size
Of the large screens only hits and unclear results are named; the others gave an inactive call (follow-up assays come after a bar, where shown). Rows were chosen to be rich in hits. Some 2.4% of all compounds tested hit in one or more screens of this group. Unless noted, calls follow the shape of the dose curve; as a rule, active = well fitted activation curve with a large enough effect; inconclusive = small, poorly fitted or top-dose-only effect; inactive = flat fitted curve, though single readings scatter.

NC(=O)C1CCN(c2ncnc3c2cnn3-c2cccc(Cl)c2)CC1	none (no result: D2 ag-1, D2 PAM-1, D2 antagonist)
O=C(CSc1nnc(-c2cccc(Br)c2)o1)N1CCOCC1	none | D3 arrestin ag inactive | D2 ag-3 inactive
CC(C)(C)OC(=O)N1CCC(NC(=O)c2nc[nH]c2C(=O)N2CCc3ccccc3C2)CC1	none (no result: D2 antagonist, D2 ag-2, D2 PAM-2) | D3 arrestin ag inactive | D2 ag-3 inactive
CC(=O)Nc1ccc(NC(=O)C(C)OC(=O)CC2CCCC2)cc1 (configuration not stated)	none
COc1cccc2cc(C(=O)N3C(C)CCCC3C)c(=O)oc12 (configuration not stated)	none (no result: D2 antagonist, D2 ag-2, D2 PAM-2)
COc1ccc(CN2CCN(C(=O)CC(C)C)CC2)cc1	D2 ag-2 38 | D3 arrestin ag inactive | D2 ag-3 inactive
O=S(=O)(c1ccc(NC(=S)N/N=C/c2ccc(Oc3ccccc3)cc2)cc1)N1CCOCC1	none
CCOCCCNC(=O)c1ccc2c(c1)N(CC)C(=O)c1ccccc1S2=O (configuration not stated)	none
O=C(Cc1ccccc1)N1CCN(c2ccccc2F)CC1	none
CC(NC(=O)CN1CCN(c2ncccn2)CC1)c1ccc(F)cc1 (configuration not stated)	D2 ag-2 60.1 | D3 arrestin ag inactive | D2 ag-3 inactive
CCOC(=O)c1ccc(N2CN(CCc3ccccc3)CNC2=S)cc1	none | D3 arrestin ag inactive | D2 ag-3 inactive
N#Cc1ccccc1OCC(=O)OCCCOC(=O)COc1ccccc1C#N	D2 ag-2 62 | D3 arrestin ag inactive | D2 ag-3 inactive
O=C(O)CNCC1COc2ccccc2O1 (configuration not stated)	none
COC(=O)Nc1nnc(Cc2ccccc2)s1	none
COc1ccc(OCCSc2nnc(-c3ccoc3C)n2C)cc1	none
c1ccc(OCCN2CCN(Cc3nc(-c4ccc5c(c4)OCO5)no3)CC2)cc1	D2 antagonist 69, D2 ag-2 64 | D3 arrestin ag inconclusive | D2 ag-3 inconclusive
c1ccc2c(C3CCO3)cccc2c1 (configuration not stated)	none (no result: D2 antagonist, D2 ag-2, D2 PAM-2) | D3 arrestin ag inactive | D2 ag-3 inactive
Cc1ccc(C)n1CCN1CCN(C(=O)c2ccco2)CC1	none | D3 arrestin ag inactive | D2 ag-3 inactive
COc1ccc(-c2cn(-c3ccc(C)c(Cl)c3)c(=S)[nH]2)cc1OC	none
CC(NC(=O)COC(=O)CSCc1ccccc1)c1ccccc1 (configuration not stated)	none
Cc1[nH][nH]c(=O)c1N=Nc1ccc(Cl)cc1	none
COCCn1nnnc1C(C(C)C)N1CCC(Cc2ccccc2)CC1 (configuration not stated)	none
COc1ccccc1NC(=O)Nc1ccc(N2CCOCC2)cc1	none
CC(NC(=O)CCNC(=O)c1ccccc1Cl)c1ccc(-n2ccnc2)cc1 (configuration not stated)	none
CCOC(=O)C(C)n1cnc2c(nnn2-c2ccccc2)c1=O (configuration not stated)	none
COc1cc(CN2CCC(C(=O)N3CCN(c4ccccc4F)CC3)CC2)cc(OC)c1O	D2 antagonist 34 | D3 arrestin ag inactive | D2 ag-3 inactive
O=C(O)C1CCC(C(=O)O)O1 (configuration not stated)	none (no result: D2 antagonist, D2 ag-2, D2 PAM-2)
NNC(=O)c1cc2ccccc2cc1NS(=O)(=O)c1ccccc1	none
COc1ccc(CN2CCNC(=O)C2CC(=O)NCc2cccc(C)n2)c(OC)c1 (configuration not stated)	none
N#CC1(NC(=O)COC(=O)c2ccc(Cl)nc2)CCCCC1	none
COc1ccccc1C=NNC(=O)NN=Cc1ccccc1OC	none (no result: D2 antagonist, D2 ag-2, D2 PAM-2)
COc1ccc(C2CC(O)(c3ccccc3)Oc3cc(OC)cc(OC)c32)cc1 (configuration not stated)	none | D3 arrestin ag inactive | D2 ag-3 inactive
C/C(CC(=O)N1CCN(C=O)CC1)=N\NC(=O)c1ccc([N+](=O)[O-])cc1	none
CCN1CCN(C(=O)c2ccc3c(c2)N(Cc2ccccc2)C(=O)c2ccccc2S3=O)CC1 (configuration not stated)	none
CCOc1ccc(NC(=O)CC(NCc2ccccn2)C(=O)O)cc1 (configuration not stated)	none
COc1ccc(-n2c(N)cc(=O)nc2SCC(=O)N2CCN(c3ccccc3)CC2)cc1	none | D3 arrestin ag inactive | D2 ag-3 inactive
Cc1ccccc1NS(=O)(=O)c1cc2c(cc1C)NC(=O)CO2	none
CCN(CC)CCCN=C1N[C@@H](c2ccccc2)C(C(=O)OC)=C(C)N1CC	D2 ag-2 76.7 | D3 arrestin ag inactive | D2 ag-3 inactive
NC1=NC(c2cn[nH]c2-c2ccc(F)cc2)n2c(nc3ccccc32)N1 (configuration not stated)	none (no result: D2 ag-1, D2 PAM-1)
CC1(C)Cc2c(c(N3CCOCC3)nc3sc(C(N)=O)c(N)c23)CO1	none
COc1cc(C2NC(=O)NC(C)=C2C(=O)OCc2ccc(C)cc2)cc(OC)c1O (configuration not stated)	none
O=C(NCCc1ccc(Cl)cc1)c1ccc(CS(=O)(=O)c2ccc(Cl)cc2)o1	none (no result: D2 ag-1, D2 PAM-1, D2 antagonist, D2 ag-2)
O=C(CN1CCN(c2ccccc2F)CC1)Nc1ccccc1F	none | D3 arrestin ag inactive | D2 ag-3 inactive
COc1ccc(-c2[nH]ncc2CN2CCN(C(=O)c3cccs3)CC2)c(F)c1	none
COc1ccc(OC)c(NC(=O)c2ccc(NC(C)=O)cc2)c1	none
CC(C)NC(=O)Nc1ccc2c(c1)C(=O)N([C@H](C)CO)C[C@H](C)[C@@H](CN(C)Cc1ccc(C(F)(F)F)cc1)OCCCC[C@H](C)O2	none (no result: D2 antagonist, D2 ag-2, D2 PAM-2)
COc1ccc(OCCN2CCN(S(=O)(=O)c3ccccc3C(F)(F)F)CC2)cc1	none
Cc1ccc(-c2nn(-c3ccc(F)cc3)cc2C(=O)NC2CCC(O)CC2)cc1 (configuration not stated)	none
O=C(CCN1CCN(c2ccccc2F)CC1)Nc1ccccc1F	D2 antagonist 86.4, D2 ag-2 55.0 | D3 arrestin ag inconclusive | D2 ag-3 inconclusive
C[C@]12CCC(O)CC1CCC1C2CC[C@]2(C)C(c3cc(C(F)(F)F)n[nH]3)CCC12 (some centres not stated)	D2 antagonist 44.1 | D3 arrestin ag inconclusive | D2 ag-3 inconclusive
O=C(Oc1ccccc1Cl)c1ccc2c(=O)n3c(nc2c1)CCC3	none
COc1ccc(NC(=O)CN2CCN(CC(=O)Nc3cc(OC)cc(OC)c3)CC2)cc1	none
CCC(=O)Oc1ccc(C(=O)Nc2ccc3c(c2)OCO3)cc1	none | D3 arrestin ag inactive | D2 ag-3 inactive
